# Screening results: PubChem BioAssay, National Center for Advancing Translational Sciences (NCATS)
# Pin1 inh = blocks the human prolyl isomerase Pin1; Q13526; Pin1 FP peptide displacement, HiFluor488, 10 min; Potency, µM (top dose mostly 115 µM), for inactives: at the top dose activity, negative = inhibition, usual class: inhibitors; hit rate 0.009% among 390,000; AID 504891; active means well fitted inhibition curve with a large enough effect in the polarisation, with a control signal flat, not every such curve was filed as active; inconclusive means small, poorly fitted or top-dose-only effect, or effect the other way, or a change in a side signal; inactive means no such curve, though single readings can be large or run the other way; the % refers to the polarisation; further: on the % scale 0 is the no-effect control and ±100 the full control effect
# Target sequence (Q13526 whole entry, looked up): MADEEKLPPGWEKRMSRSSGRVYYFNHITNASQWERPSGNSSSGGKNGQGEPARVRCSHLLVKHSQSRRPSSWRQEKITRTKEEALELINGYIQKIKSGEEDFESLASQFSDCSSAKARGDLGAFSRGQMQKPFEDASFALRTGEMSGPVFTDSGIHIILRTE
# GLP1R inv ag = GLP-1 receptor (human) inverse agonism; P43220; HEK293 GLP-1R CRE-luciferase, luminescence, 24 h; GLP-1R form is constitutively active; Potency, µM (highest dose often 38.3 µM), without a hit: at the top dose activity change, negative = inhibition, most hits filed as inhibitors; hit rate 1.6% among 410,000; further: on the % scale 0 is the no-effect control and ±100 the full control effect; nearly all actives have a fitted effect of over 55% in size
# Target sequence (P43220 whole entry, looked up): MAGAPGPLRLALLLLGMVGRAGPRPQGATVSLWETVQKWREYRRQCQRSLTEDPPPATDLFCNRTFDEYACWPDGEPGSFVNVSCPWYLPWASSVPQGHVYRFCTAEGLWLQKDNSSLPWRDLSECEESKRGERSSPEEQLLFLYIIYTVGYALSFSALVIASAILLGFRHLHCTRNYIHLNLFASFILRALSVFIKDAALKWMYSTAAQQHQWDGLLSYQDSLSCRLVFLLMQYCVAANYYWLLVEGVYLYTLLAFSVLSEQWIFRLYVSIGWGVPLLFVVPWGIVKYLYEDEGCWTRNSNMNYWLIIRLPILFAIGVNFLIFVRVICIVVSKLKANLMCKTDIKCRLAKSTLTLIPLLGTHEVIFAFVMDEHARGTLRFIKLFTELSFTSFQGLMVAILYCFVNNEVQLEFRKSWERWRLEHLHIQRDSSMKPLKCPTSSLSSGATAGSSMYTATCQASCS
#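 GLP-1R inverse agonism mode: basal reporter luminescence in engineered HEK293 cells measured after one day of compound exposure at 37 deg C, with a 12 min room-temperature detection step.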
# PGK inhibitor = T. brucei PGK inhibition; P07378; PGK/GAPDH coupled, Kinase-Glo luminescence, 60 min; Potency, µM (top dose mostly 57.5 µM), for the others: at the highest dose activity change, negative = inhibition, hits mostly inhibitors; hit rate 0.043% among 380,000; further: on the % scale 0 is the no-effect control and ±100 the full control effect; nearly all actives have a fitted effect of over 60% in size
#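 Luminescent ATP detection (Kinase-Glo Plus) follows a 60-minute room-temperature incubation, with wells lacking PGK as controls. Buffer: 100 mM TEA (pH 7.6), 5 mM MgCl2, 0.01% Tween-20. Coupling enzyme GAPDH (100 nM final) supplies unstable 1,3-BPG in-well.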
# GLP-1R agonist = agonists of human GLP-1 receptor. hit rate 0.007% among 380,000. P43220. HEK293 GLP-1R CRE-luciferase, luminescence, 4-6 h; cells express a hypersensitive GLP-1R form. Potency, µM (titrated, usually from 45.6 µM), for the others: top-dose activation, most hits filed as activators; further: % of control where 0% means no effect
# Tb PFK inh = blocks T. brucei phosphofructokinase; T. brucei PFK, ADP-Glo luminescence; O15648; AID 485367; hit rate 0.17% among 330,000; Potency, µM (titrated, usually from 57.5 µM), without a hit: at the top dose activity, negative = inhibition, usual class: inhibitors;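 further: 0% = uninhibited 1x PFK enzyme wells and -100% = no-enzyme wells; nearly all actives have a fitted effect of over 60% in size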
#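 In TEA buffer at pH 8.0 with 5 mM MgCl2, enzyme (1.25 nM) converted F6P (0.5 mM) and ATP (0.1 mM) for 45 min at room temperature. ADP product was read by luciferase luminescence.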
# HEK293 tox = cytotoxicity in counter-screen for GLP-1R inverse agonists | AID 624418 | HEK293 cAMP-luciferase reporter cells, luminescence, 24 h | hit rate 0.13% among 410,000 | Potency, µM (doses to about 38.3 µM), without a hit: at the top dose activity change, negative = inhibition, actives largely listed as inhibitors;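 further: loss of luciferase light is scored as toxicity; on the % scale 0 is the no-effect control and ±100 the full control effect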
#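 Cells in DMEM/10% Nu serum/1% pen-strep, 1536-well format. Pre-incubated 12 h, dosed with 23 nL compound, incubated a further 24 h. Luciferase detection, 12 min at room temp, luminescence.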
# * = called active by the depositor; i = inactive; ? = inconclusive; . = not tested or not shown; [ ] = remark or other dose. Only some compounds are listed: those with a hit (about 1.8% of all), similar ones and a draw of the others. Unless noted, the call rests on the fitted dose curve; in most records, active means well fitted curve in the direction sought with a large enough effect; inconclusive means small, poorly fitted or top-dose-only effect, or another doubt; inactive means no such curve, though single readings can be large; an effect the other way counts as inactive or inconclusive. Potency means the concentration at half of the fitted maximal effect.
SMILES,Pin1 inh,GLP1R inv ag,PGK inhibitor,GLP-1R agonist,Tb PFK inh,HEK293 tox
O=C(CCNS(=O)(=O)c1ccc2c(c1)CCCC(=O)N2)Nc1cccc(Cl)c1,-9%,-9%,-5%,-4%,.,-10%
CC(C)NCC(O)(c1ccc(Cl)cc1)c1ccc(Cl)cc1,-4%,13µM*,16%,17%,-2%,-8%
O=C(Nc1ccc2nc3n(c(=O)c2c1)CCCCC3)c1cc([N+](=O)[O-])ccc1F,0%,11µM*,i,-3%,-5%,?
COc1ccc(Cl)cc1NC(=O)CN(C)C(C)C(=O)NCC1CCCCC1 (stereo not given),-2%,0%,-1%,2%,-6%,-18%
Cc1cc(C(=O)Cn2ncc(Cl)c(Cl)c2=O)c(C)n1CC(F)(F)F,21%,?,-4%,-27%,1%,-14%
CC(=O)NC(c1ccc2ccccc2c1)c1ccc2cccnc2c1O (stereo not given),0%,?,4%,4%,-4%,?
COc1ccc(Nc2ncc(C(=O)N3CCN(c4ccc(OC)cc4)CC3)c3ccccc23)cc1,8%,?,-6%,-3%,.,-7%
O=C(CSc1nc2ccccc2nc1SCC(=O)N1CCOCC1)N1CCOCC1,-1%,0%,-1%,2%,0%,-4%
COc1cc(/C=N\NC(=O)CC#N)ccc1OC/C=C/c1ccccc1,10%,13µM*,-1%,-4%,1%,-4%
COc1ccccc1-c1nn(-c2ccccc2)cc1C(=O)N1CCc2ccccc2C1,?,10µM*,5%,2%,7%,-5%
COc1ccccc1CNS(=O)(=O)c1c(C)nc2sc(C)cn2c1=O,-5%,-6%,-11%,.,.,2%
COc1ccc(/C=C/CN2CCCC(CO)(Cc3cccc(Cl)c3)C2)cc1 (stereo not given),-6%,3.2µM*,-1%,22%,3%,?
CCOc1ccc(OCCNC(=O)c2cc(C3CC3)nc3c2cnn3C(C)C)cc1,16%,8.9µM*,-2%,1%,-6%,-10%
Cc1ccccc1S(=O)(=O)Cc1ccc(C(=O)N2CCN(c3cccc(Cl)c3)CC2)o1,20%,?,4%,.,.,?
Cc1c(Br)c([N+](=O)[O-])nn1CC(=O)N1CCN(C23CC4CC(CC(C4)C2)C3)CC1,?,10µM*,3%,2%,-5%,-16%
Cc1ccc(NS(=O)(=O)c2ccc3c(ccn3C)c2)cc1C,2%,.,.,.,.,.
CCCCCCCCCCCCCCCCCC(=O)[O][Al],.,.,.,-4%,.,.
CC(=O)Nc1nc(-c2ccc3c(c2)CCN3C(=O)C2CC2)c(C)s1,10%,0.63µM*,6%,17%,1%,16%
CN(C)c1ccc(/C=C/c2c([N+](=O)[O-])c(=O)n(C)c(=O)n2C)cc1,-2%,-12%,-4%,-1%,-9%,-23%
O=C1C=CC2=C3c4cc(O)c(O)cc4CC3(O)COC2=C1O (stereo not given),?,-3%,2.8µM*,-3%,.,-28%
Clc1ccc(-c2nnc(CSc3nnc(-c4cccs4)n3Cc3ccccc3)o2)cc1,7%,10µM*,-12%,-8%,4%,-19%
O=C(CSc1ccccc1)N1CCc2c([nH]c3ccccc23)C1c1ccc(F)cc1 (stereo not given),0%,?,i,.,.,-6%
CC(C)c1c(C(=O)N/N=C/c2c[nH]c3ccccc23)nnn1-c1nonc1N,0%,?,-7%,2%,2%,?
O=C(Cc1cccc(C(F)(F)F)c1)Nc1cccc(S(=O)(=O)N2CCCC2)c1,8%,8.9µM*,-5%,-2%,-8%,-8%
CN(c1ccccc1)S(=O)(=O)c1cccc(C(=O)NCCc2c[nH]c3ccccc23)c1,?,8.9µM*,-5%,-1%,.,-14%
SMILES,Pin1 inh,GLP1R inv ag,PGK inhibitor,GLP-1R agonist,Tb PFK inh,HEK293 tox
CC(C)(C)[C@@H]1CCC(=O)N(CC[C@H](Sc2ccccc2)c2ccccc2)CC1,?,4.5µM*,7%,2%,3%,?
O=C(NCc1ccccc1CN1CCCC1)c1ccc(S(=O)(=O)Nc2ccccc2F)cc1,.,-11%,6%,10%,.,-1%
Cc1cc(Oc2c(C(F)(F)F)oc3c(CN4CCC(C)CC4)c(O)ccc3c2=O)cc(C)c1Cl,-14%,-1%,1%,.,.,-1%
COc1ccc(-n2nc(C(=O)Nc3cccc(C)n3)c3c4ccccc4n(C)c3c2=O)cc1,-1%,3%,.,.,.,-6%
COc1ccccc1CN1CCN(C(=O)c2cccc3ccccc23)CC1,-8%,11µM*,i,-7%,.,4%
CCN(CC(=O)Nc1ccccc1C(F)(F)F)C(=O)C1CSC2(C)CCC(=O)N12 (stereo not given),-9%,11µM*,-10%,9%,-14%,-10%
COc1ccc(N2CCN(c3ncnc4scc(-c5ccccc5)c34)CC2)cc1,2%,6.3µM*,-5%,12%,-1%,-7%
CCOC(=S)SCC(=O)Nc1nc(-c2ccc(Br)cc2)cs1,14%,0%,i,-4%,0%,5µM*
COc1ccc(N=C(c2ccccc2)c2c(C)[nH]n(-c3ccccc3)c2=O)c(OC)c1,11%,7.9µM*,-4%,10%,4%,10%
Cc1ccc(N2C(=O)N(CC(=O)Nc3ccc([N+](=O)[O-])cc3)C(=O)C2C)cc1 (stereo not given),2%,11µM*,-2%,8%,?,-5%
COc1ccc2[nH]c3c(c2c1)CCN(C(=O)c1cccc(Cl)c1)C3c1ccc(F)cc1 (stereo not given),-2%,4.5µM*,7%,0%,.,2%
Cc1cc(C)c2nc(N(CCN(C)C)C(=O)c3ccc(S(=O)(=O)N(C)CC4CCCO4)cc3)sc2c1 (stereo not given),4%,10µM*,i,-6%,-1%,5%
CCOc1ccc(C2c3c(oc4ccc(C)cc4c3=O)C(=O)N2CCCN2CCOCC2)cc1 (stereo not given),-4%,7%,i,.,.,14%
CC(C)(C)c1ccc(C(=O)O/N=C(\N)c2ccccn2)cc1,-2%,-77%,-10%,-2%,-1%,?
CCOC(=O)Cc1ccc(NC(=O)c2ccc(C(C)(C)C)cc2)cc1,4%,5µM*,4%,-11%,0%,-20%
CC(=O)Nc1cccc(S(=O)(=O)Nc2ccc(C)c(C)c2)c1,-2%,.,.,.,.,.
CC1CCN(CC(=O)Nc2ccc(S(=O)(=O)N3CCCCC3)cc2)CC1,-5%,?,3%,-7%,-1%,13%
S=C(NCc1ccco1)N1CCN(C(c2ccccc2)c2ccccc2)CC1,15%,?,-3%,0%,-3%,9%
